Cruzain inh noDet: qHTS Assay for Promiscuous and Specific Inhibitors of Cruzain (without detergent); Cruzipain (Trypanosoma cruzi), P25779; Potency, µM, without a hit: max response, negative = inhibition, actives largely listed as inhibitors; purified cruzain, Z-FR-AMC fluorescence, no detergent; actives 2.3% (n = 200,000); AID 1476, 2009;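 further: plate controls were enzyme without inhibitor for no effect and buffer without enzyme for full effect; nearly all actives have a fitted effect of over 40% in size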
Target sequence (P25779 123-467 limits assumed): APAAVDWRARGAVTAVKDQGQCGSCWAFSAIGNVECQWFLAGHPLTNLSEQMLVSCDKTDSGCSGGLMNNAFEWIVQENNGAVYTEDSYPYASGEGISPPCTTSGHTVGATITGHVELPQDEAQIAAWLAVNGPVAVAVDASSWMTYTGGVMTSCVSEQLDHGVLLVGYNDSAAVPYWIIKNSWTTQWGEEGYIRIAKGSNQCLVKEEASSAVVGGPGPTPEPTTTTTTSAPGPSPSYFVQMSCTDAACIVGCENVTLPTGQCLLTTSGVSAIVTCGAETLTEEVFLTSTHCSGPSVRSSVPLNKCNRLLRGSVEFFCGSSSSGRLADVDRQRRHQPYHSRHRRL
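Purified cruzain at 1.5 nM, pre-incubated 15 min with compound at room temperature in 100 mM sodium acetate pH 5.5, 5 mM DTT, 0.00005% Triton X-100. Reaction started with 2 uM Z-FR-AMC; AMC fluorescence increase over 60 s gives rate.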
Cruzain inh Det: qHTS Assay for Promiscuous and Specific Inhibitors of Cruzain (with detergent); purified cruzain, Z-FR-AMC fluorescence, 0.01% Triton; actives 0.43% (n = 200,000); Cruzipain (Trypanosoma cruzi), P25779; Potency, µM, inactives show max response, negative = inhibition, usual class: inhibitors;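 further: plate controls were neutral wells for no effect and buffer without enzyme for full effect; nearly all actives have a fitted effect of over 40% in size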
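Enzyme 1.5 nM, Z-FR-AMC 2 uM, NaOAc 100 mM pH 5.5, DTT 5 mM, Triton X-100 0.01%; 15 min RT compound preincubation; kinetic ex360/em450, 60 s delta.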
NS1 inh: qHTS Assay for Inhibitors of Influenza NS1 Protein Function | Potency, µM (titrated, usually from 46.1 µM), for inactives: top-dose activity, positive = more growth | actives 0.4% (n = 270,000) | AID 2326, 2010; calls by dose curve; further: actives are rising curves; nearly all actives have a fitted effect of over 50% in size
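Compounds were scored for reversing the slow growth caused by influenza A NS1 in S. cerevisiae, measured by optical density at 600 nm. Assay medium contained 2% galactose at pH 6.0; NS1-free yeast of the same strain were the positive control.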
Numbers without * were called inactive; ? = inconclusive; / = no result given. Only a selection was taken, and hits are over-represented in it overall. Unless noted, the call rests on the fitted dose curve; in most records, active means well fitted curve in the direction sought with a large enough effect; inconclusive means small, poorly fitted or top-dose-only effect, or another doubt; inactive means no such curve, though single readings can be large; an effect the other way counts as inactive or inconclusive. Potency means the concentration at half of the fitted maximal effect.

SMILES | Cruzain inh noDet | Cruzain inh Det | NS1 inh
COc1ccc(-c2cc(C(N)=O)nc(N3CCCCCC3)n2)cc1 | 31.6µM* | -3.7% | 5.0%
Cc1cc(C)cc(-n2nnnc2SCC(=O)Nc2nc(-c3ccc(F)cc3)cs2)c1 | 25.1µM* | 5.5% | -3.4%
O=[N+]([O-])c1ccc(OC/C=C2\Oc3ccc([N+](=O)[O-])cc3C2N2CCOCC2)cc1 (stereo not drawn) | -2.0% | -9.5% | 14.2%
Nc1cc(C(=O)O)ccc1Nc1ccccc1 | -4.5% | -1.1% | 8.1%
COc1ccc(N(CC(=O)N/N=C/c2ccc(-c3ccc([N+](=O)[O-])cc3)o2)S(=O)(=O)c2ccc(C)cc2)cc1 | 3.98µM* | -0.3% | -6.9%
CC(=O)Nc1cc(CN2CCCCC2)c(O)c2ncccc12 | 1.4% | -0.3% | 5.6%
COc1ccc(Cc2ccc3[nH]c(=O)cc(C)c3c2)cc1S(=O)(=O)O | -5.2% | 2.4% | -8.1%
COC(=O)c1ccc(C(NC(=O)OCc2ccccc2)/C(F)=C/[C@@H](C)C(=O)NCc2ccc(-c3ccccc3)cc2)cc1 (stereo partly drawn) | 10µM* | 2.1% | 7.6%
COc1ccc2c(c1)CCc1c(C(=O)Nc3cc(C)n(Cc4ccc(Cl)cc4)n3)noc1-2 | 12.6µM* | -3.3% | -1.4%
COc1c(C(C)(C)C)cc([N+](=O)[O-])c(C)c1[N+](=O)[O-] | -5.5% | -3.3% | /
O=C(Nc1nc(-c2ccccc2)cs1)C1c2ccccc2Oc2ccccc21 | 20µM* | 4.6% | 1.9%
COc1ccc(OC)c(NC(=O)c2cc3cccc(OC)c3oc2=O)c1 | -0.8% | -1.8% | /
CCc1ccc(CNC(=O)C(CC)n2nc(C)c3c(C)n(-c4ccccc4)nc3c2=O)cc1 (stereo not drawn) | -9.4% | 0.8% | /
COc1ccc(C(=O)Oc2cccc(/C=N/NC(N)=S)c2)cc1 | 15.8µM* | ? | 12.1%
CN(C)CC[C@H](c1ccc(Br)cc1)c1ccccn1 | -2.0% | 0.5% | /
COc1ccc(F)cc1S(=O)(=O)NCCc1csc2nc(-c3cccc(C)c3)nn12 | ? | -8.8% | /
Cc1sc(NC(=S)NC(=O)c2ccc(C(C)(C)C)cc2)c(C#N)c1C | 10µM* | 1.3% | 5.6%
N#Cc1cccc(NC(=O)c2cc3c(s2)-c2ccc(Cl)cc2SC3)c1 | -23.3% | -7.9% | /
CCN(CCCNC(=O)CSc1cc(=O)n(CC)c2ccccc12)c1ccccc1 | ? | -3.4% | /
O=C(Cn1nc(N2CCN(c3ccccc3)CC2)ccc1=O)NCc1cccc(Cl)c1 | ? | -1.0% | /
O=C(NCCC1=CCCCC1)c1ccc2c(c1)N(Cc1cccc(Cl)c1)C(=O)c1ccccc1S2=O (stereo not drawn) | 12.6µM* | -1.5% | /
COc1ccc(/C=C/C(=O)Nc2cc(C)nn2-c2nc3ccccc3[nH]2)cc1 | ? | -28.7% | -8.4%
COc1ccc2cc(C#N)c(SCC(=O)N3CC(=O)Nc4ccccc43)nc2c1 | / | / | 5.6%
O=C(CCSc1ccccc1)NC1CCCCCC1 | / | / | -2.6%
Cc1ccc2sc(NC(=O)c3ccc(N4C(=O)CCC4=O)cc3)nc2c1C | ? | 1.7% | 27.2%
SMILES | Cruzain inh noDet | Cruzain inh Det | NS1 inh
Cc1c(C(=O)NCCC2=CCCCC2)oc2ccc(S(=O)(=O)N3CCOCC3)cc12 | ? | -2.6% | -10.3%
O=C(CC(C(=O)O)c1ccccc1)Nc1cccc2ccccc12 (stereo not drawn) | -2.7% | 1.1% | 15.4%
CCc1ccc(N2C(=O)Cc3c2nc(N)c(C#N)c3N)cc1 | 0.5% | -0.3% | 16.3%
Cc1cccc(C(=O)NCCc2nc3ccccc3n2Cc2ccc(Cl)cc2)c1 | ? | 7.94µM* | /
O=c1cc(O)nc(SCc2ccccc2)n1-c1ccccc1 | -10.1% | -3.1% | ?
O=Nc1c(O)[nH]c2ccccc12.[Cu].[O-]/N=C1/C(=[OH+])Nc2ccccc21 | 5.9% | -0.3% | -5.9%
Cc1onc(-c2ccccc2)c1C(=O)NC(=S)Nc1sc2c(c1C#N)CCCC2 | 12.6µM* | -7.6% | 21.7%
Cc1cc(C)cc(OCC(=O)Nc2ccc(N3CCN(S(C)(=O)=O)CC3)cc2)c1 | 15.8µM* | -1.1% | 2.1%
CCN(CC)c1ccc(/C=c2/sc3nnc(-c4ccccc4C)n3c2=O)cc1 | ? | -6.0% | -4.9%
CCOC(=O)n1c(=O)oc2ccccc21 | 2.5% | 7.1% | ?
CCCCCCCC[N+](CCCCCCCC)(CCCCCCCC)CCCCCCCC | -16.2% | -11.2% | /
O=C(N/N=C/c1cc([N+](=O)[O-])ccc1O)c1ccc(COc2ccc3c(c2)CCC3)o1 | / | / | 6.7%
Cc1ccc(Cl)cc1-n1nnc(-c2nsc(NC(=O)c3ccccc3Cl)n2)c1C | 3.16µM* | -4.9% | /
COC(=O)C1=C(C)N(Cc2ccc(C)cc2)C(=O)/C1=C\c1cc(OC)c(OC)c(OC)c1 | ? | -3.5% | 22.7%
Nc1nc(N)nc(CCCc2nc(N)nc(N)n2)n1 | 4.2% | 2.5% | 5.6%
O=C(O)C1Cc2c([nH]c3ccccc23)C(c2coc3ccccc3c2=O)N1 (stereo not drawn) | -11.1% | 1.0% | /
CCOC(=O)c1cc([N+](=O)[O-])sc1NC(=O)c1ccc(S(=O)(=O)N2CC3(C)CC2CC(C)(C)C3)cc1 (stereo not drawn) | 3.98µM* | -2.5% | -1.7%
COc1cccc(NC(=S)/C(=C(\[O-])c2ccc(C)c([N+](=O)[O-])c2)[n+]2ccccc2)c1 | 25.1µM* | -9.8% | -1.3%
COC(=O)c1ccccc1NC(=O)Cn1c(=O)n(-c2cccc(OC)c2)c(=O)c2c(C)c(C(=O)N(C)C)sc21 | 20.5% | 1.3% | /
CC(C)OCCCn1c(=O)c2ccccc2n2c(-c3ccc(F)c(F)c3)nnc12 | -6.2% | -2.8% | /
Nc1ncnc2c1nc(-c1ccccc1)n2[C@H]1O[C@@H](CO)[C@@H](O)[C@H]1O | 2.9% | -1.0% | 0.0%
CCn1cc(C(=O)N2CCN(c3cc(Cl)ccc3C)CC2)c(=O)c2cc(S(=O)(=O)N3CCOCC3)ccc21 | ? | -10.1% | /
Cc1ccc(-c2nc(S(=O)(=O)c3ccc(C)cc3)c(SCC(=O)c3ccccc3)o2)cc1 | 15.8µM* | -5.3% | /
O=C(CSc1oc(-c2ccc(F)cc2)nc1S(=O)(=O)c1ccccc1)c1ccc(Cl)cc1 | 31.6µM* | -4.5% | /
CC(C)C[C@@H](CC(=O)N[C@@H](CCCN)CC(=O)N[C@@H]1CCCC[C@H]1C(=O)N[C@H](CC(=O)N[C@@H](CCC(=O)O)CC(=O)O)Cc1c[nH]c2ccccc12)NC(=O)[C@@H]1CCCC[C@H]1N | ? | -1.0% | /
SMILES | Cruzain inh noDet | Cruzain inh Det | NS1 inh
Cc1ccc2scc(N3CCCCC3)c(=O)c2c1 | -1.3% | -4.4% | /
NC(N)=NCCC[C@H](NC(=O)CC1(CC(=O)N2CCN(C3c4ccccc4NC(=O)c4ccccc43)CC2)CCCC1)C(=O)NCCn1c(=O)n(-c2ccccc2)n(-c2ccccc2)c1=O (stereo partly drawn) | 4.1% | -3.2% | /
CCc1ccc2[nH]c(O)c(N=Nc3nc(-c4ccccc4)cs3)c2c1 | 20µM* | -4.8% | 17.4%
Cc1cc(C)c(S(=O)(=O)ON2C(=O)c3ccccc3C2=O)cc1C | ? | ? | -25.5%
Cc1cc(C)nc(NC(N)=NCCc2c[nH]c3ccccc23)n1 | / | / | 0.1%
O=c1c2[nH]c3ccc(F)cc3c2ncn1CCCN1CCOCC1 | -2.1% | 1.3% | 2.6%
Cc1ccc(-c2csc3ncnc(SCC(=O)NCc4ccc5c(c4)OCO5)c23)cc1 | 25.1µM* | -0.9% | 24.4%
CCn1c(=O)cc(OCC(=O)N2CCN(c3ccccc3OC)CC2)c2ccccc21 | ? | -0.1% | /
COc1ccccc1NC(=O)c1ccc2nc(-c3ccccc3)c(-c3ccccc3)nc2c1 | 31.6µM* | 5.0% | 1.5%
